# Assay results from PubChem BioAssay (NCI).
# Compounds without any hit were thinned out: in the full panel of roughly 83,000, 20% have a hit.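 Negative percent growth values reflect cell death: -40 means 40% of the cells present at the start died, and -100 means all died.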 Values without a mark were called inactive. Active and inactive are the calls of the source. Rule for the calls: active = growth percent below 10; inactive = the rest.
# Columns and labels:
# Assay in all cases: NCI-60 one-dose screen, 48 h (100 = growth as untreated, 0 = no growth, -100 = all killed)
# Settings in all cases: 10 µM unless noted
# DU-145 prostate = system: DU-145 prostate
# K-562 leukemia = system: K-562 leukemia
# MALME-3M melanoma = system: MALME-3M melanoma
# MDA-MB-231 breast = system: MDA-MB-231 breast
# RXF 393 renal = system: RXF 393 renal
# SF-268 CNS = system: SF-268 CNS
# SF-295 CNS = system: SF-295 CNS
# SF-539 CNS = system: SF-539 CNS
# UACC-257 melanoma = system: UACC-257 melanoma
# M14 melanoma = system: M14 melanoma
SMILES,growth (DU-145 prostate),growth (K-562 leukemia),growth (MALME-3M melanoma),growth (MDA-MB-231 breast),growth (RXF 393 renal),growth (SF-268 CNS),growth (SF-295 CNS),growth (SF-539 CNS),growth (UACC-257 melanoma),growth (M14 melanoma)
CCCCOc1ccc(/C(C)=N/Nc2cc(C)nc3ccc(Br)cc23)cc1,96.3%,15.7%,145%,81.3%,94.3%,96.3%,76.2%,98.7%,114%,104%
CCCCCOc1ccc(/C=N/Nc2cc(C)nc3ccc(Cl)cc23)cc1,5.9% (active),-33% (active),-63.8% (active),-77.3% (active),-85.5% (active),72%,-86% (active),-78.2% (active),99.2%,-15.4% (active)
COc1ccc(-c2[nH][nH]c(=O)c2-c2nc3ccccc3s2)cc1,108%,98.2%,110%,104%,109%,101%,107%,108%,106%,107%
N/C(=N\C(N)=N\c1nc2ccccc2s1)c1cnccn1,28.2%,17.1%,16.8%,58.1%,-43% (active),26.5%,28%,16%,35.5%,23.2%
O=S(=O)(NCCNc1nccc(-c2c(-c3cccc(F)c3)nc3sccn23)n1)c1ccc(Cl)cc1,54.2%,41.3%,82.6%,91.1%,69%,52.9%,63.7%,82.5%,88.7%,56.6%
Nc1c(C(=O)Nc2cccc3cnccc23)sc2nc3c(cc12)C(=O)CCC3,103%,46.3%,88.3%,83.4%,92.2%,96.4%,74.9%,93.6%,95.6%,74.6%
CCOC(=O)c1cc(C(=O)c2ccc(OC)c(OC)c2)n2c1ccc1ccccc12,109%,86.8%,93.8%,66.9%,95.7%,81%,96.9%,99.9%,107%,102%
Cn1c2ccccc2c2c3c(c4c5ccccc5n(C)c4c21)C(=O)OC3,104%,94.2%,109%,76.2%,101%,91.1%,107%,96.6%,109%,103%
CCOC(=O)Oc1c(OC)cc(C(=O)c2ccc(OC)c(OC(=O)CCl)c2OC)cc1OC,12.5%,10.4%,50.8%,33%,-17.9% (active),43.8%,20.7%,-16.9% (active),48.5%,-15% (active)
COc1cc2nc(-c3ccc(Cl)cc3)cc(OCCCN3CCC(O)CC3)c2cc1OC,38.5%,13.9%,64%,26.1%,46.3%,54.8%,-10.5% (active),54.3%,8.39% (active),-48% (active)
CCCCCCCCCCCCCCCC[N+]1(C)CCN(SN2CC[N+](C)(CCCCCCCCCCCCCCCC)CC2)CC1,70.5%,40.4%,78.4%,53.9%,-7.8% (active),64.4%,71.2%,48.7%,92.9%,20.8%
COc1cc2c(cc1OC)C(=O)/C(=C/c1cc(C)c(O)c(C)c1)S2,25.3%,12%,71.7%,56.9%,-6.02% (active),72.9%,18.4%,-3.74% (active),70.7%,19.1%
COC(=O)/C=C1\S/C(=N\NC(=O)c2cc3ccc2/C=C\c2ccc(cc2)/C=C\3)N(c2ccccc2)C1=O,50.9%,27%,78.8%,32.5%,5.34% (active),72.5%,62.6%,-22.5% (active),69.2%,53.1%
O=C(Nc1ccc(Cl)cc1)c1cc(NCc2cc(O)ccc2O)ccc1O,100%,41.9%,80.2%,69.1%,67.1%,77.2%,116%,43.5%,77.3%,102%
CCCCCCNC(=O)Oc1ccc(/C(=C(\C)c2ccccc2)c2ccc(OCCN3CCCCC3)cc2)cc1,82.8%,4.69% (active),34.2%,78.1%,47.6%,68.3%,35.4%,23.3%,-0.337% (active),-22.9% (active)
O=C(Nc1ccc(NC(=O)c2cc(=O)[nH]c3ccccc23)cc1)Nc1cccc(Cl)c1,105%,83.5%,90%,78.7%,95.3%,65.3%,95.3%,84.1%,98.2%,93%
Cc1ccc(NC(=O)c2cc(-c3nc4ccccc4s3)c(=O)n(NS(=O)(=O)c3ccc(Cl)cc3)c2N)cc1,107%,100%,112%,96.1%,112%,94.2%,101%,97.2%,104%,99.4%
O=C1Nc2cc(-c3ccc(NS(=O)(=O)c4ccccc4)cc3)ccc2/C1=C/c1ccc[nH]1,31.8%,61%,85.5%,62.9%,104%,92.1%,98.7%,76.2%,110%,90.1%
COc1ccc(NC(=O)c2cc(NCc3cc(O)ccc3O)ccc2O)cc1,97.4%,73.1%,108%,79.1%,91.2%,80.8%,115%,86.8%,76.3%,95.1%
O=C(c1nc2ccccc2[nH]1)C1C(c2ccc(Cl)cc2)C2CC3CCCC[C@H]3N2[C@@]12C(=O)Nc1cc(Cl)ccc12 (stereo not given in full),62.1%,29%,43.9%,42.6%,35.7%,42.2%,32.6%,60.6%,45.7%,34.2%
O=C(/C=C(O)/C=C/c1ccc(SC(F)(F)F)cc1)/C=C/c1ccc(SC(F)(F)F)cc1,97.2%,77.6%,98.6%,99.8%,104%,86.3%,97.5%,106%,104%,79.9%
O=[N+]([O-])c1cc(Br)c2cccc3c2c1CC3,112%,100%,120%,87.1%,110%,109%,116%,103%,106%,104%
COc1cc2c(c(O)c1Br)C(=O)c1c(O)cc(C[C@H](C)O)cc1[C@H]2[C@H]1c2cc(C[C@H](C)O)cc(O)c2C(=O)c2c1cc(OC)c(Br)c2O,24.5%,5.05% (active),-26.8% (active),-58.1% (active),21.1%,19.4%,-21.4% (active),-23.8% (active),-2.79% (active),16.5%
CC(Sc1nc2ccccc2c(=O)n1CCc1ccc(S(N)(=O)=O)cc1)C(=O)Nc1ccc(Cl)cc1 (stereo not given),99.4%,60.4%,89.7%,82.6%,72.4%,74.7%,83.8%,90.8%,90.2%,105%
Nc1c(C(=O)Nc2ccnc3ccccc23)sc2nc3c(cc12)CN(Cc1ccccc1)CC3,85.6%,38.5%,96%,67.7%,96.1%,87.8%,75.2%,99.1%,78.8%,41.9%
c1ccc2cc(Cn3c(-c4cccc5ccccc45)[n+](Cc4ccc5ccccc5c4)c4c5ccccc5c5ccccc5c43)ccc2c1,-96.5% (active),-35.2% (active),-82.6% (active),-72.9% (active),-90.6% (active),-38.2% (active),-83.9% (active),-92.5% (active),-67.2% (active),-63.5% (active)
